Results published in PubChem BioAssay (EPA / NIEHS).
The source made the active and inactive calls. How the source made its calls: active means hit-call score of the fitted dose curve at least 0.9, where 1 is the maximum; inconclusive means response in the unintended direction; inactive means score below 0.9.

These molecules were tested against Estrogen receptor beta (Homo sapiens) (UniProt Q92731) (assay: OT_ER_ERbERb_1440: Odyssey Thera (OT) 24-hour HEK293T Protein-Complementation Assay for Estrogen Receptor-beta/-beta Homodimer (AID 2283380);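 further: scored as signal increase over DMSO baseline for both agonists and antagonists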).
Sequence of Estrogen receptor beta (Homo sapiens) (Q92731 whole entry, looked up, the tested form may be a part): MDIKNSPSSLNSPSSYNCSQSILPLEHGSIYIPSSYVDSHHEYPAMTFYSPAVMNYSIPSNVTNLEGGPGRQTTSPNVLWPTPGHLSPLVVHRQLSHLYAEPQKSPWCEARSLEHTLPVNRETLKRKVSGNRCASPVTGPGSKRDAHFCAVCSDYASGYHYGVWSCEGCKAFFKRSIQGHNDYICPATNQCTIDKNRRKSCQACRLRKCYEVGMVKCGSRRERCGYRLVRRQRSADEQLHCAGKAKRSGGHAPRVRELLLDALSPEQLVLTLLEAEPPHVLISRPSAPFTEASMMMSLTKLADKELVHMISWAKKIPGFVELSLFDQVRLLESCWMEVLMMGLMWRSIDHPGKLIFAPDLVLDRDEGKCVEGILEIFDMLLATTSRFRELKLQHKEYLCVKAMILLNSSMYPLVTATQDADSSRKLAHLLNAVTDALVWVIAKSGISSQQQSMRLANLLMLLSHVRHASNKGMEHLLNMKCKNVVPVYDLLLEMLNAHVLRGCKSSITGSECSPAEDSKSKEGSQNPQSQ
Protocol: OT_ER_ERbERb_1440 is a cell-based assay that uses HEK293T, a human kidney cell line, with measurements taken at 24 hours after chemical dosing in a 384-well plate.OT_ER_ERbERb_1440 is one of one assay component(s) measured or calculated from the OT_ER_ERbERb_1440 assay. It is designed to make measurements of protein fragment complementation, a form of binding reporter, as detected with fluorescence intensity signals by Protein-fragment Complementation technology.Data from the assay component OT_ER_ERbERb_1440 was analyzed into 1 assay endpoint. This assay endpoint, OT_ER_ERbERb_1440, was analyzed in the positive analysis fitting direction relative to DMSO as the negative control and baseline of activity. Using a type of binding reporter, measures of receptor for gain-of-signal activity can be used to understand the binding at the pathway-level as they relate to the gene ESR2. Furthermore, this assay endpoint can be referred to as a primary readout, because the performed assay has only produced 1 assay endpoint. To generalize the intended target to other relatable targets, this assay endpoint is annotated to the nuclear receptor intended target family, where the subfamily is steroidal.
Protein-fragment complementation assay, or PCA, is a method for the identification and quantification of protein-protein interactions. In the PCA, the proteins of interest ("bait" and "prey") are each covalently linked to fragments of a third protein (e.g. DHFR, which acts as a "reporter"). Interaction between the bait and the prey proteins brings the fragments of the reporter protein in close proximity to allow them to form a functional reporter protein whose activity can be measured. The OT ER beta / ER beta assay is a homodimer PCA of the ligand binding domain (LBD; amino acids 310-547) of human ER beta stably expressed in HEK293T cells. […] Cells are fixed in 4 percent formaldehyde and stained with Draq5 (BioStatus) to identify cells prior to signal detection. Fluorescent signal in the basal state of the assay is very low and is primarily punctuate and cytoplasmic. Modulation of this assay is quantified as an increase in mean fluorescence intensity in the nucleus (for agonists) or in the nucleus and cytoplasm (antagonists) relative to vehicle controls, and can be quantified on a high content imaging device or a laser scanning cytometer. The latter instrument is favored for this assay because of the rapid mode of data acquisition, the ability to acquire data from the entire cell population in a well (as opposed to a fraction of the well on the high content devices) and the larger dynamic range typically achieved with this instrument. To assess sensitivity of the ER beta/ER beta LBD assay to ligand, cells were treated with the ER agonist 17- beta-estradiol (E2) in 10-point concentration- response format for 24 hours and monitored response on a laser scanning plate cytometer (Acumen eX3; TTP Lab Tech).
In the case of `Clc1ccccc1Cl`, the AC50 is reported as 7.71 µM (active).
`C[N+](C)(C)CC1CO1` (stereo not given) was tested, and the outcome was “inactive”.
With `ClCCOCCCl` the outcome was “inactive”.
In the case of `Cc1cccc(N)c1N`, the outcome is reported as “inactive”.
In the case of `Cc1ccc([N+](=O)[O-])cc1`, the outcome is reported as “inactive”.
With `CCCCCCCCCCCCCN1CC(C)OC(C)C1` (stereo not given) the outcome was “inactive”.
For `Cc1ccc(N)c(N)c1`, the outcome was “inactive”.
For `CS(=O)(=O)NC(=O)c1cc(Oc2ccc(C(F)(F)F)cc2Cl)ccc1[N+](=O)[O-]`, the outcome was “inactive”.
For `CCC(C)c1ccc(O)cc1` (stereo not given), the AC50 was 28.2 µM (active).
`O=C(N[C@H](c1ccccc1)[C@@H]1CN2CCC1CC2)c1c(Cl)ccc(C(F)(F)F)c1Cl` was tested, and the outcome was “inactive”.
With `c1ccc(NNc2ccccc2)cc1` the outcome was “inactive”.
In the case of `Cc1cc(N=Nc2ccccc2C)ccc1N`, the AC50 is reported as 12.2 µM (active).
In the case of `COC(=O)c1ccccc1N`, the outcome is reported as “inactive”.
`CCCCOC(=O)c1ccccc1C(=O)OCc1ccccc1` was tested, and the AC50 was 12.9 µM (active).
With `O=C1CCCO1` the outcome was “inactive”.
`CC(C)(OOC(C)(C)c1ccccc1)c1ccccc1` was tested, and the AC50 was 9.59 µM (active).
In the case of `CCCCCCCCOC(=O)c1ccc(C(=O)OCCCCCCCC)c(C(=O)OCCCCCCCC)c1`, the outcome is reported as “inactive”.
With `O=[N+]([O-])C(Br)(CO)CO` the outcome was “inactive”.
For `O=P(OCCCl)(OCCCl)OCCCl`, the outcome was “inactive”.
In the case of `OCCCBr`, the outcome is reported as “inactive”.
`C=CCc1ccc2c(c1)OCO2` was tested, and the outcome was “inactive”.
For `CCCCCCCCn1sccc1=O`, the outcome was “inactive”.
In the case of `CO[C@@H]1[C@H](OC(=O)NC(=O)CCl)CC[C@]2(CO2)[C@H]1[C@@]1(C)O[C@@H]1CC=C(C)C`, the outcome is reported as “inactive”.
`Nc1ccc([N+](=O)[O-])cc1` was tested, and the outcome was “inactive”.
With `OCCOCCO` the outcome was “inactive”.
`CNC(=O)Oc1cccc2c1OC(C)(C)C2` was tested, and the outcome was “inactive”.
With `CC(C)(C)OOC(=O)c1ccccc1` the outcome was “inactive”.
With `CCCCCOC(=O)c1ccccc1C(=O)OCCCCC` the outcome was “inactive”.
`CN(C)c1ccc(C(=O)c2ccc(N(C)C)cc2)cc1` was tested, and the outcome was “inactive”.
`OCCCl` was tested, and the outcome was “inactive”.
In the case of `CN(C)[C@@H]1C(=O)C(C(N)=O)=C(O)[C@@]2(O)C(=O)C3=C(O)c4c(O)cccc4[C@@](C)(O)[C@H]3C[C@@H]12`, the outcome is reported as “inactive”.
With `Nc1ccc(Oc2ccc(N)cc2)cc1` the outcome was “inactive”.
With `CC(C)(O)c1cnn2c(-c3ccc(F)c(-c4c(F)cccc4C#N)c3)cnc2n1` the AC50 was 93.7 µM (active).
With `Clc1ccc(Cl)c(Cl)c1` the outcome was “inactive”.
In the case of `CC(C)(C)OOC(C)(C)CCC(C)(C)OOC(C)(C)C`, the outcome is reported as “inactive”.
`CC(C)COC(=O)c1ccccc1C(=O)OCC(C)C` was tested, and the outcome was “inactive”.
For `[As]#[In]`, the outcome was “inactive”.
For `CN(C)C(=O)Nc1ccc(Cl)cc1`, the outcome was “inactive”.
With `[O-][Cl+]O` the outcome was “inactive”.
`CN(C)c1ccccc1` was tested, and the outcome was “inactive”.
